Source: PubChem BioAssay (several laboratories)
BaF3 parental = counter-screen for JAK2V617F inhibitors: parental Ba/F3 viability inhibitors | inhibition, % at 5.6 µM | AID 1486 | actives 1.1% (n = 220,000) | CellTiter-Glo ATP luminescence;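 active means inhibition above a per-campaign cutoff, the mean inhibition of all tested compounds plus 3 SD, cut at about 27% in these data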;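 further: 0% = DMSO wells and 100% = JAK Inhibitor I control wells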
APP 5UTR inh = APP translation inhibition. SH-SY5Y APP 5'UTR-luciferase reporter, luminescence. AID 1285. inhibition, % at 2 µM. actives 0.82% (n = 190,000);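 active means inhibition above a set limit, derived from the sample mean plus 3 SD, cut at about 45% in these data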
IEC-6 tox = IEC-6 cytotoxicity, counter-screen for KLF5 inhibitors; luminescence viability; inhibition, % at 5 µM; actives 0.78% (n = 290,000); AID 1825;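 further: 0% = plate median of test compound wells and 100% = cytotoxic reference compound wells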
Ba/F3 V617F tox = reduce viability of Ba/F3 cells dependent on JAK2V617F | inhibition, % at 5.6 µM | actives 1.1% (n = 220,000) | Ba/F3 EpoR-JAK2V617F viability, ATP luminescence;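 active means inhibition above the campaign mean plus 3 SD over all tested compounds, cut at about 24% in these data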;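 further: cytokine-independent growth of Ba/F3 cells driven by EpoR plus mutant JAK2; 0% = DMSO-treated cells and 100% = JAK inhibitor I control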
KLF5 inh = suppresses KLF5 promoter-driven expression; DLD-1 KLF5 promoter-luciferase reporter, luminescence; actives 0.23% (n = 290,000); inhibition, % at 5 µM;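 active means inhibition above a per-plate limit of that plate's mean compound inhibition plus 3 SD, cut at about 60% in these data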;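 further: 0% = DMSO wells and 100% = LY294002 at 200 µM; higher means less KLF5 promoter-driven luciferase light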
IEC-6 tox confirm = confirmation of cytotoxic compounds in rat IEC-6 intestinal epithelial cells; actives 63% (n = 1,900); shares compounds with IEC-6 tox; IEC-6 rat intestinal epithelial viability, luminescence; inhibition, % at 5 µM; AID 1907;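 further: 0% = vehicle and 100% = reference cytotoxic drug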
An asterisk follows results filed as active; x = no result given. Compounds with a hit are over-represented: about 1.9% of the library has one in this group of screens. Unless noted, no stated cut-off is given here; in the data, active means inhibition above about 22%; inactive means the rest.

SMILES	BaF3 parental	APP 5UTR inh	IEC-6 tox	Ba/F3 V617F tox	KLF5 inh	IEC-6 tox confirm
Cc1ccc(S(=O)(=O)NCCC(=O)Nc2ccc(Cl)c(Cl)c2)cc1	7	-3	2	4	-6	x
O=C(CN1C(=O)CCC1=O)c1ccc(-c2ccccc2)cc1	3	-28	-6	-2	-52	x
C=C(C)COc1ccc(-c2[nH]ncc2-c2ccccc2OC)c(O)c1	2	-7	0	-2	-7	x
COc1ccc(S(=O)(=O)NCc2ccccn2)cc1NC(=O)c1ccccc1	x	x	45*	x	47	45*
CC(C(=O)NCCc1ccccc1)N1c2cccc3cccc(c23)S1(=O)=O (stereo unspecified)	x	x	-6	x	-36	x
O=C(N/N=C/c1cccnc1)c1cc(-c2ccc(Br)cc2)nc2ccccc12	x	x	26*	x	11	21
Cc1csc(SCC(=O)NCc2ccccc2)n1	0	-2	-5	-2	-24	x
CN1/C(=C\C(=O)CSc2cccc[n+]2[O-])C(C)(C)c2ccccc21	23	-9	104*	8	-21	-7
CCN(CC)CCC(=O)Nc1cccc2c1C(=O)c1ccccc1C2=O	68*	x	26*	85*	23	24*
CCOc1ccccc1N(CC(=O)Nc1ccccc1C(=O)N1CCCC1)S(C)(=O)=O	x	x	-3	x	-21	x
COc1cc(C2c3cc4c(cc3C(OC3OC5COC(c6cccs6)OC5C(O)C3O)C3COC(=O)C23)OCO4)cc(OC)c1O (stereo unspecified)	102*	x	93*	98*	41	74*
CCCCc1ccc(NC(=O)CSC2=C(C#N)C(c3ccco3)C3=C(CCCC3=O)N2)cc1 (stereo unspecified)	5	11	-6	-1	-22	x
CC(C)(C)C(=O)Nc1c2c(nn1-c1ccccc1)CSC2	x	x	-12	x	-26	x
Cc1cc(C)c2[nH]c(=O)c(CN(Cc3cccs3)C(=S)NCC3CCCO3)cc2c1 (stereo unspecified)	4	6	-8	-1	-1	x
Cc1ccc(C(=O)CCNc2ccc(F)c(Cl)c2)o1	58*	-31	31*	46*	-7	34*
Cc1cc(C)n(CCN(C)C(=O)C2CCC(=O)N(CCc3cccc(F)c3)C2)n1 (stereo unspecified)	x	x	2	x	-27	x
O=C(NCCc1c[nH]c2ccccc12)[C@@H]1C[C@H]1[C@@H](NP(=O)(c1ccccc1)c1ccccc1)c1ccccc1	4	-2	-2	-4	8	x
Cc1cc(C)nc(NC(=O)c2ccc([N+](=O)[O-])o2)n1	10	20	4	3	-26	x
CCOC(=O)c1sc(/S(C)=N\S(=O)(=O)c2cccc(Cl)c2)c2c1CCC=C2 (stereo unspecified)	0	x	-14	-4	-37	x
O=C1C(=O)N(CCS(=O)(=O)c2ccccc2)c2ccc(Cl)cc21	x	x	40*	x	-15	4
CC(Oc1ccccc1)C(=O)Nc1ccc(C(N)=O)cc1 (stereo unspecified)	0	-10	4	-2	6	x
O=C(CCCl)Nc1nc2c(s1)CCc1ccccc1-2	x	x	30*	x	-14	18
COc1ccc(C(=O)N/N=C/c2ccccc2OC(=O)c2ccccc2)cc1	x	x	94*	x	-64	12
O=C(NCc1cccnc1)c1ccc([N+](=O)[O-])o1	-6	7	32*	1	-17	16
CCN(CC)CCCNC1=C(Cl)C(=O)c2ccccc2C1=O	-1	6	88*	5	-3	77*
SMILES	BaF3 parental	APP 5UTR inh	IEC-6 tox	Ba/F3 V617F tox	KLF5 inh	IEC-6 tox confirm
COc1ccc(C(=O)N/N=C(\c2ccccc2)c2ccccn2)cc1	68*	78*	28*	74*	25	65*
C=CCN(CC=C)S(=O)(=O)c1ccc2nc(NC(=O)C(C)C)sc2c1	76*	44	54*	64*	40	47*
Cc1ccc2nc(NNC(=O)c3ccc4c(c3)OCCO4)sc2c1	5	-20	9	1	-12	x
O=C(CN(Cc1ccco1)C(=O)CCC(=O)Nc1ccccn1)NCc1ccccc1	x	x	-4	x	11	x
N#C/C(=N\Nc1ccc(Cl)cc1)C(=O)c1ccccc1	11	-1	11	2	-6	x
COc1cc2c(cc1OC)C(C)N(C(=O)c1nccnc1C(=O)O)CC2 (stereo unspecified)	-2	x	-3	-3	-6	x
Cc1cc(NC(=O)CSc2nc3ccccc3c(=O)n2C2CCCC2)no1	8	-9	63*	13	31	56*
Cn1c(CCc2nc3ccccc3[nH]2)nnc1SCC#N	5	6	4	4	-13	x
Nc1ccc(S(=O)(=O)N2CCOCCOCCOCCOCCOCC2)cc1	x	x	-3	x	-34	x
CN(Cc1cn(C)nc1-c1ccc(Oc2ccccc2)cc1)CC1COCCO1 (stereo unspecified)	102*	15	77*	98*	5	3
NC(=O)c1oc2ccccc2c1NC(=O)c1ccc([N+](=O)[O-])o1	x	x	100*	x	18	57*
CC(C)c1ccc(NC(=O)C(c2ccccc2)N2CCN(C(=O)c3ccco3)CC2)cc1 (stereo unspecified)	6	-33	46*	-2	-53	16
Cc1ccc(N=Cc2c(C)[nH]n(-c3nc4ccccc4[nH]3)c2=O)cc1	39*	-22	35*	26*	-9	53*
CCN(CC)c1ccc2nc3ccccc3[n+](CC)c2c1	x	x	34*	x	20	33*
Cc1nc2c3c(sc2c(=O)[nH]1)NC(=O)CC3c1ccccc1Cl (stereo unspecified)	5	x	1	0	8	x
NNC(=O)c1[nH]c2ccc([N+](=O)[O-])cc2c1-c1ccccc1	x	x	91*	x	-3	-3
CCOC(=O)C1CN(S(=O)(=O)c2cccs2)c2ccc(CC(=O)OC)cc2O1 (stereo unspecified)	x	x	-3	x	-18	x
O=C(Nc1ccc([N+](=O)[O-])cc1)c1ccc(S(=O)(=O)N2CCCC2)cc1	x	x	-4	x	-15	x
N=C(CC1CC(=O)NC(=O)C1)C1=C(O)CCCC1=O	8	-1	0	-1	-9	x
O=C1C=C(NCCN2CCOCC2)C(=O)c2cnccc21	11	13	99*	8	30	100*
O=C(Nc1ccc([N+](=O)[O-])cc1)Nc1ccon1	x	x	82*	x	58	57*
O=C(CNCc1ccccc1)Nc1ccc(Oc2ccccc2)cc1	52*	-14	60*	62*	32	6
CC(C)c1nnc(NC(=O)c2nc(S(=O)(=O)Cc3ccccc3)ncc2Cl)s1	x	x	42*	x	18	-1
Cc1ccccc1N1CC(O)(c2cccs2)[N+]2=C1CCCC2 (stereo unspecified)	6	-4	0	7	-7	x
COCCN=c1scc(-c2ccco2)n1/N=C/c1ccc(O)c(O)c1O	1	-1	-10	-1	5	x
SMILES	BaF3 parental	APP 5UTR inh	IEC-6 tox	Ba/F3 V617F tox	KLF5 inh	IEC-6 tox confirm
Cc1c(-c2cc(C(=O)O)on2)cnn1C	3	-3	4	-2	-6	x
Clc1cccc(Cl)c1/C=C/c1ccn[nH]1	x	x	27*	x	-59	9
COc1ccc(-c2cc(C(=O)O)[nH]n2)cc1OC	-2	10	0	-4	-20	x
O=C(N/N=C/c1cccs1)c1ccc2ccccc2c1	x	x	29*	x	-55	12
O=C(NCc1cccnc1)c1ccc(NC(=O)c2ccc(Br)cc2)cc1	x	x	89*	x	-29	43*
O=Cc1[nH]c2ccccc2c1N(C(=O)CCl)c1ccc([N+](=O)[O-])cc1	-2	x	-3	-2	-7	x
O=c1oc(-c2ccccc2)cc(Cl)c1Cl	x	x	31*	x	-7	21
